Dicer inh: inhibitors of human Dicer processing of pre-microRNA; actives 6% (n = 47,000); Q9UPY3; z-score at 25 µM; cat-ELCCA pre-miR-21 Dicer processing, chemiluminescence; active compounds read high; in the data active means z-score above about 3, passing the limit was not always enough;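 further: plate controls were vehicle for no effect and no enzyme for full effect; higher signal means more uncleaved substrate so more Dicer inhibition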
Active calls of the source: *. The full list was thinned out, with hits kept by preference.

How did CCCN1C(=O)C2(/C(=C(/O)c3ccc(Cl)cc3)C(=O)C(=O)N2CC2CCCO2)c2ccccc21 (configuration not stated) do in these assays?
Dicer inh: 0.03

What do the screens show for `CCCCCCCNC1CC(=O)N(c2ccc(F)cc2)C1=O` (configuration not stated)?
Dicer inh: 3.9*

What do the screens show for `O=C(NCc1ccccc1)NCc1ccccc1`?
Dicer inh: 3.6*

Results for O=C1CC(c2ccccc2)Sc2nc(-c3cccc4ccccc34)nn21 (configuration not stated) ?
Dicer inh: 0.94

How did Cc1cccn2cc(-c3ccccc3Cl)nc12 do in these assays?
Dicer inh: 0.28

How did Cc1nn(C)c(=O)c2noc(/C=C/c3ccsc3)c12 do in these assays?
Dicer inh: -1.6

Results for CCCC1CC(C)(c2csc(Cc3ccc(OCC)cc3)n2)OC1=O (configuration not stated) ?
Dicer inh: 4.9*

How did CCOc1ccc(-n2nc3cc(C)c(N)cc3n2)cc1 do in these assays?
Dicer inh: 4.6*

How did C=CCOc1ccc(C2c3c(oc4ccc(F)cc4c3=O)C(=O)N2CCOC)cc1OC (configuration not stated) do in these assays?
Dicer inh: -0.73

What do the screens show for `O=C(c1ccncc1)N(c1ccc2oc(=O)sc2c1)S(=O)(=O)c1ccc(Cl)cc1`?
Dicer inh: 2.9

What do the screens show for `CN(C(=O)Cn1nc(C(F)(F)F)c2c1CCCC2)c1ccccc1`?
Dicer inh: 3.8*

Results for O=C(NC1CC1)c1cc(F)cc2c1OCOC2 ?
Dicer inh: 0.54

What do the screens show for `NC(=O)C1CCN(C(=O)N2c3ccccc3Sc3ccccc32)CC1`?
Dicer inh: 2.2

Results for Clc1ccc(OCc2nn3c(Cc4ccccc4)nnc3s2)cc1 ?
Dicer inh: -1.8

Results for Cc1nc(-c2ccccc2)c2c(=O)cc(-c3ccccc3)[nH]c2n1 ?
Dicer inh: 1.8

How did CC(C)C(=O)NNc1cc(C(F)(F)F)ccn1 do in these assays?
Dicer inh: 1.1

Results for O=C(c1cccs1)c1cn(CC(=O)N2CCOCC2)c2ccccc12 ?
Dicer inh: 0.7

Results for CC(C)(C)c1ccc2c(c1)CN(c1ccc(F)cc1)CO2 ?
Dicer inh: 6.3*

How did O=C(CSc1nnnn1-c1ccccc1)Nc1cccc(F)c1 do in these assays?
Dicer inh: 0.09

How did CC(C)(C)S(=O)(=O)/C(C#N)=C/NNS(=O)(=O)c1ccc(Cl)c(Cl)c1 do in these assays?
Dicer inh: -1.4

How did CSC(=NC(C)C)NC(C)C do in these assays?
Dicer inh: -0.6

Results for N#CCCN(Cc1cccs1)C(=O)CSCC(=O)O ?
Dicer inh: 3

Results for O=S(=O)(NCc1ccc(C(F)(F)F)cc1)c1cc(Br)c(Br)s1 ?
Dicer inh: -0.4

What do the screens show for `CN(C)Cc1coc2ccccc2c1=O`?
Dicer inh: -0.56

Results for Cc1nnc(Nc2cccc(Cl)c2)[nH]c1=O ?
Dicer inh: 6.7

How did C/C(=C(/C#N)C(=O)Nc1ccc(F)cc1F)N(C)C do in these assays?
Dicer inh: -0.22

Results for CCOc1ccc(/C(O)=C2\C(=O)C(=O)N(c3nnc(C)s3)C2c2ccc(OC)c(OC)c2)cc1 (configuration not stated) ?
Dicer inh: 2.3

How did COc1ccc(Oc2c(C(F)(F)F)oc3cc(OC(=O)c4ccco4)ccc3c2=O)cc1 do in these assays?
Dicer inh: -0.47

What do the screens show for `O=C(CSc1nnc2n1CCCN2C(=O)Nc1ccccc1)c1ccc([N+](=O)[O-])cc1`?
Dicer inh: -2.1

Results for CN(S(=O)(=O)c1ccc(F)cc1)S(=O)(=O)c1ccc(Cl)cc1 ?
Dicer inh: -1.4

Results for COc1ccc2c(O)c(Cc3ccccc3)c(=O)[nH]c2c1 ?
Dicer inh: -1.6

What do the screens show for `ON(Cc1cccc(C(F)(F)F)c1)Cc1cccc(C(F)(F)F)c1`?
Dicer inh: 16

Results for CSc1sc(C2=NNC(O)(C(F)(F)F)C2)c2c1C(=O)CCC2(C)C (configuration not stated) ?
Dicer inh: -1.4

Results for O=C(Nc1cc(-c2ccccc2)nn1-c1ccccc1)c1ccccc1Cl ?
Dicer inh: -1

What do the screens show for `Cc1ccc(S(=O)(=O)Nc2ccc(-c3cn4cccc(C)c4n3)cc2)cc1`?
Dicer inh: 1.7

What do the screens show for `Cc1ccc(SC(=O)N2CCOCC2)cc1`?
Dicer inh: -0.58

What do the screens show for `N#CCSc1nnc(NC(=O)c2ccccc2)s1`?
Dicer inh: -0.37

What do the screens show for `c1ccc(-c2cc3ccccn3c2)cc1`?
Dicer inh: 0.48

Results for COc1ccc(O)c(C2=NN3C(C2)c2cccc(OC)c2OC3c2ccc(OC)c(O)c2)c1 (configuration not stated) ?
Dicer inh: 0.58

How did Cc1ccccc1OC1C(=O)N(Cc2ccc3c(c2)OCO3)C1c1ccc(F)cc1 (configuration not stated) do in these assays?
Dicer inh: 1.5

How did Cc1nn(-c2ccc(Cl)cc2)c2nc(-c3ccco3)cc(C(F)(F)F)c12 do in these assays?
Dicer inh: 4.7*

What do the screens show for `CN(C)C(=O)Cc1c(Cl)sc2ccccc12`?
Dicer inh: 2.4

Results for COc1ccccc1-c1nc(-c2ccc(-c3ccc(C)cc3)nc2OC)no1 ?
Dicer inh: -0.1

What do the screens show for `CCCCCCNC(=O)NC(Cc1ccccc1)C(=O)OCC` (configuration not stated)?
Dicer inh: -0.79

What do the screens show for `COC(=O)COc1cc(Br)c(C2C(C#N)=C(N)Oc3c2ccc2ccccc32)cc1OC` (configuration not stated)?
Dicer inh: -0.16

How did O=C(/C=C(\CC(=O)c1ccccc1)c1ccc(Cl)cc1)c1ccccc1 do in these assays?
Dicer inh: -1.6

What do the screens show for `O=c1oc2c(-c3cccc(F)c3)cc(O)cc2s1`?
Dicer inh: 5*

What do the screens show for `CC(C)(C)c1ccc(-c2nnnn2Cc2c(Cl)cccc2Cl)cc1`?
Dicer inh: -0.46

What do the screens show for `Cc1nc(C(=O)NCc2cc(F)cc3c2OCOC3)sc1-c1ccc2c(c1)CCO2`?
Dicer inh: -7.7

How did CCOc1ccc(C2C3=C(CC(C)(C)CC3=O)Nc3cc4c(cc32)OCO4)cc1 (configuration not stated) do in these assays?
Dicer inh: 2.9

How did COC(=O)c1cc(Cl)cc(Cl)c1 do in these assays?
Dicer inh: -0.99

How did CNC(=S)N/N=C/c1ccccc1O do in these assays?
Dicer inh: 1.4

Results for O=C(N1CCN(c2ccccc2)CC1)N1c2ccccc2Sc2ccccc21 ?
Dicer inh: 1.3

What do the screens show for `CCOC(=O)CSc1nnc(-c2ccc(C)cc2)o1`?
Dicer inh: 2.8

How did Cc1nc(C)c(-c2csc(Nc3ccc(C(=O)O)cc3)n2)s1 do in these assays?
Dicer inh: -1.9

How did CCOC(=O)C1=C(N)Oc2cc(O)ccc2C1c1ccc(F)cc1F (configuration not stated) do in these assays?
Dicer inh: 0.45

Screening data deposited in PubChem BioAssay by Center for Chemical Genomics, University of Michigan.
